# Reference: PubChem BioAssay AID651601 (Sanford-Burnham Center for Chemical Genomics, 2012)
# Activity calls are given as the source filed them.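 The calls were made as follows: active = CXCR6 mean IC50 below 15 µM, and neither CCR6 nor CXCR5 mean IC50 under five times that; inactive = the rest.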
# Target: C-X-C chemokine receptor type 6 (Homo sapiens) (UniProt O00574)
# Test: chemokine receptor panel antagonism: CCR6, CXCR5, CXCR6, profiling panel, selectivity assay for CXCR6 antagonist project, cell-based, CHO-K1 PathHunter beta-arrestin, luminescence (AID 651601)
# Conditions: antagonist mode, mean of runs
# Chain of C-X-C chemokine receptor type 6 (Homo sapiens) (O00574 whole entry, looked up): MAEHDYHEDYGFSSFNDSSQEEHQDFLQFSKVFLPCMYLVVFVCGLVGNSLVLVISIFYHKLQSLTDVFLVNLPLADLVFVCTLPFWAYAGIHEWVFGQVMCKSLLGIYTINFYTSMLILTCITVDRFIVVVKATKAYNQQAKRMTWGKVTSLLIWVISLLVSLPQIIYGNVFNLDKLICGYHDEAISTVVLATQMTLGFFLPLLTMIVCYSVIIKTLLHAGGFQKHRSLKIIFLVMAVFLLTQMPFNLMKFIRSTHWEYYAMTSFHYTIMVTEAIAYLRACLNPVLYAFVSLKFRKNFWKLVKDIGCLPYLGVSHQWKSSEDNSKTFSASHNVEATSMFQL
row,Structure (SMILES),outcome
1,COc1cccc(C(=O)NC2CC3CCCC(C2)N3CC(=O)Nc2ccccc2C(F)(F)F)c1 (stereo unspecified),inactive
2,COc1cc(C(=O)NC2CC3CCCC(C2)N3CC(=O)Nc2ccccc2)cc(OC)c1OC (stereo unspecified),active
3,O=C(CN1C2CCCC1CC(NC(=O)c1ccccc1)C2)Nc1ccccc1 (stereo unspecified),inactive
4,COc1cccc(C(=O)NC2CC3CCCC(C2)N3CC(=O)Nc2ccc(N(C)C)cc2)c1 (stereo unspecified),inactive
5,CN(C)c1ccc(NC(=O)CN2C3CCCC2CC(NC(=O)c2ccccc2)C3)cc1 (stereo unspecified),inactive
6,O=C(CN1C2CCCC1CC(NC(=O)c1ccccc1)C2)Nc1ccccc1C(F)(F)F (stereo unspecified),inactive
